Reference: PubChem BioAssay (NCI)
The panel holds about 79,000 compounds, 15% with a hit somewhere; the sample as a whole holds those more often. Rule as the data show it: active = growth inhibition above about 70%; inactive = the rest. Where a SMILES comes first, the peptide text is derived from it. Bridges are numbered along the chain shown (N, C = ends). [ ]: non-standard residue; d: D form. The star is where a group is joined. ξ: configuration not given here. ξNMePhe(4-NMe2) = CNC(Cc1ccc(N(C)C)cc1)C(=O)O; Picolinoyl(3-OH) = O=C(c1ncccc1O)*; ξPip(4-oxo) = O=C1CCNC(C(=O)O)C1; Phg = N[CH](C(=O)O)c1ccccc1; Abu = CC[CH](N)C(=O)O

Experiments:
[1] = NCI Yeast Anticancer Drug Screen. Data for the rad50 strain (AID 155);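 also: 0% = growth of vehicle-only cultures of the same strain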; conditions: S. cerevisiae rad50 strain growth inhibition; at 50.0 µM; stronger effect = higher value
Summary of the method: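 Inhibition values express reduced yeast growth in compound-treated cultures relative to vehicle-treated controls.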

[2] = NCI Yeast Anticancer Drug Screen. Data for the mec2-1 strain (AID 157); conditions: S. cerevisiae mec2-1 strain, at 50.0 µM, stronger effect = higher value
Summary of the method: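 Mutant yeast (mec2-1) grown with compound; growth inhibition relative to vehicle control reported.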

[3] = NCI Yeast Anticancer Drug Screen. Data for the sgs1 mgt1 strain (AID 161);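 also: 0% = growth of cultures given vehicle only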; conditions: S. cerevisiae sgs1 mgt1 strain, at 50.0 µM, stronger effect = higher value
Summary of the method: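 Yeast cells carrying a defined DNA-repair defect were exposed to test compounds. Growth inhibition was measured relative to vehicle-treated controls.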

[4] = NCI Yeast Anticancer Drug Screen. Data for the cln2 rad14 strain (AID 165);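 also: 0% = growth equal to vehicle treated cultures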; conditions: S. cerevisiae cln2 rad14 strain, at 50.0 µM, stronger effect = higher value
Summary of the method: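 Readout is yeast growth inhibition versus vehicle-treated controls, using a strain with cln2 and rad14 alterations exposed to compound.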

[5] = NCI Yeast Anticancer Drug Screen. Data for the mlh1 rad18 strain (AID 175); conditions: S. cerevisiae mlh1 rad18 strain growth inhibition; at 50.0 µM; stronger effect = higher value
Summary of the method: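 Genetically defined yeast (DNA repair-deficient) exposed to compounds; growth inhibition determined relative to vehicle.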

[6] = NCI Yeast Anticancer Drug Screen. Data for the bub3 strain (AID 167); conditions: S. cerevisiae bub3 mutant strain, at 50.0 µM, stronger effect = higher value
Summary of the method: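 Steps: expose the mutant yeast strain to compound; grow alongside vehicle-treated cultures; measure growth; express inhibition against the vehicle cultures.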

Measured: growth inhibition

Cc1ccc(CCCC(=O)O)c(C)c1
inactive: [1] 6.5% | [2] -0.25% | [3] 22.1% | [4] 1.45% | [5] 45.6%

COc1cc2cc(OC(C)=O)c3cc4c(cc3c2c(OC)c1OC)OCO4
inactive: [1] -18.4% | [2] -10.8% | [3] -16.3% | [4] -5.2% | [5] -25.1%

O=C1c2ccccc2C(=O)c2c1ccc(C(=O)O)c2[N+](=O)[O-]
inactive: [1] 29.4% | [2] 16.6% | [3] 32.2% | [4] 31.8% | [5] 28%

CC(=O)Cc1cc(-c2cc(CC(C)=O)[nH]n2)n[nH]1
inactive: [1] -45.1% | [2] -22.1% | [3] -24.1% | [4] -25.5% | [5] -5%

CCOc1ccc(/C=N/N=C(N)N)cc1OCC
inactive: [1] -31.4% | [2] -18% | [3] -17.6% | [4] -53.4% | [5] -11.9%

CCC1NC(=O)C(NC(=O)c2ncccc2O)C(C)OC(=O)C(c2ccccc2)NC(=O)C2CC(=O)CCN2C(=O)C(Cc2ccc(N(C)C)cc2)N(C)C(=O)C2CCCN2C1=O (stereo unspecified) (tested in a mixture with another compound) ({Picolinoyl(3-OH)}-T[Abu]P[ξNMePhe(4-NMe2)][ξPip(4-oxo)][Phg]; ester 1-C; configuration not given here)
inactive: [1] 19.4% | [2] -5.15% | [3] 3.3% | [4] 20.7% | [5] -14.7%

COc1cc2cc(c1Cl)N(C)C(=O)C[C@H](OC(=O)[C@H](C)N(C)C(C)=O)[C@]1(C)O[C@H]1[C@H](C)[C@@H]1C[C@@](O)(NC(=O)O1)[C@H](OC)C=C/C=C(\C)C2
inactive: [1] 12.1% | [2] -11.4% | [3] 6.55% | [4] 14.1% | [5] 25.3%

COc1cc(/C=C/C(=O)c2ccccc2)cc(OC)c1OC
inactive: [1] -4.7% | [2] -5.8% | [3] -3% | [4] 34.5% | [5] -2.3%

N#CC(=Nc1cccc(F)c1)C1=C(O)c2ccccc2C1=O
inactive: [1] 11.6% | [2] -2.6% | [3] 22.4% | [4] 27.6% | [5] 18.8%

O=c1cc2oc3cc(O)c(O)cc3c(-c3ccccc3O)c-2cc1O
inactive: [1] 26.1% | [2] 2.25% | [3] 44.9% | [4] 32.3% | [5] 26.4%

C/C(O)=C(\C=N\C(N)=S)C(=O)Nc1ccccc1
inactive: [1] -4.6% | [2] -8.1% | [3] -23.9% | [4] -0.55% | [5] 3.7%

CC1(C)S(=O)(=O)OCCOS1(=O)=O
inactive: [1] -25.4% | [2] 16.6% | [3] 6.75% | [4] -20.5% | [5] 0.15%

CC(C)(O)C#CC#CC(C)(C)O
inactive: [1] 30.9% | [2] 4.2% | [3] 5.4% | [4] 3.8% | [5] -0.55%

O=C1Cc2ccccc2C(=O)O1
inactive: [1] 25.9% | [2] -16.5% | [3] 1.95% | [4] -22.1% | [5] 15.6%

O=C(O)c1ccnc(Br)c1
inactive: [1] -3.05% | [2] -0.05% | [3] -31.1% | [4] 11.7% | [5] -14.2%

COc1nc(N)nc2c1ncn2C1OC(CO)CC1O (stereo unspecified)
inactive: [1] 13.4% | [2] -3.2% | [3] -3.5% | [4] 10.9% | [5] 25.8%

C=CC[N+](C)(C)C
inactive: [1] 6.75% | [2] -27.9% | [3] 5.75% | [4] 7.7% | [6] 14.2% | [5] 7.4%

Nc1nc(OCc2ccccc2)c2[nH]cnc2n1
inactive: [1] -15.3% | [2] -0.15% | [3] -48.1% | [4] -29.2% | [6] -30.9% | [5] -42.5%

c1ccc2c(N3CCCCC3)ncnc2c1
inactive: [1] 0.85% | [2] -1% | [3] -4.65% | [4] 4.8% | [5] -3%

O=c1[nH]c(O)c(/C=C2/C=Nc3ccccc32)[nH]1
inactive: [1] 0.45% | [2] -5.85% | [3] -8.35% | [4] -15.2% | [6] 4.1% | [5] 0.6%

Cc1cc(C)c(N)c(S(=O)(=O)O)c1
inactive: [1] -0.7% | [2] -6.45% | [3] -24.1% | [4] -63% | [6] 11.2% | [5] -13.7%

COc1ccc(C(=O)C(Br)C(Br)C(=O)O)cc1 (stereo unspecified)
inactive: [1] 24.6% | [2] 24.4% | [3] 6.35% | [6] 5.45% | [5] 38.9%

Cc1cc2nc(CC(=O)c3cccc([N+](=O)[O-])c3)c(=O)[nH]c2cc1C
inactive: [1] 22.2% | [2] 10.9% | [3] 7.1% | [6] -6.15% | [5] 39.5%

CC(=O)OCCO
inactive: [1] 9.6% | [2] 3.5% | [3] -9.65% | [4] -6.35% | [5] 17.6%

S=C(Nc1ccccc1)N1CCCCC1
inactive: [1] -2.8% | [2] 1.25% | [3] -10.2% | [6] 2.4% | [5] -8.4%

O=C(O)COCC(=O)O
inactive: [1] 34.1% | [2] -15.2% | [3] -11.4% | [4] -53.2% | [5] 4.75%

Cc1cc(NC(=O)CSCC(=O)O)no1
inactive: [1] -19.2% | [2] -34.5% | [3] -2.45% | [6] -7.8% | [5] -2.75%

O=C(CCl)N1CCN(C/C=C/c2ccccc2)CC1
inactive: [1] 8.15% | [2] -0.05% | [3] 19.1% | [6] 39.9% | [5] 28.5%

O=C(NN=C1CCCCC1)C(=O)NN=C1CCCCC1
inactive: [1] 34.1% | [2] 13.6% | [3] 13.5% | [6] 10% | [5] 28.6%

COc1ccccc1C1OC2=Nc3cc(C)c(C)cc3NC2C1=O (stereo unspecified)
inactive: [1] 11.1% | [2] -9.95% | [3] -1.95% | [6] -21.1% | [5] 5.95%

CCCC(=O)c1cc(C)ccc1OC
inactive: [1] -2.15% | [2] 0.15% | [3] -9.85% | [6] 6.6% | [5] -3.2%

CC(=O)OC(OC(C)=O)C1CCCO1 (stereo unspecified)
inactive: [1] -5.75% | [2] -21.6% | [3] -2.1% | [4] 17.1% | [5] 1.1%

COc1ccc(C2(O)CCCCC2)cc1
inactive: [1] 17.7% | [2] -13.2% | [3] 2.85% | [6] 7.35% | [5] 28.2%

CC1SC(N)=NC1=O (stereo unspecified)
inactive: [1] 12.8% | [2] -6.7% | [3] 0.25% | [6] -7.5% | [5] 2.55%

CC(=O)c1ccc(C)c(N)c1
inactive: [1] -4.15% | [2] 0.15% | [3] 6.25% | [5] 27.4%

O=C(O)CNC(=O)c1ccccc1
inactive: [1] -46% | [2] -4.45% | [3] -25.6% | [6] -25% | [5] -47.6%

N/N=C(/Cc1ccccc1)NNC(N)=S
inactive: [1] 1.95% | [2] -13.7% | [3] -26.6% | [6] -12% | [5] -0.45%

CCC(C)(C)C1CCC(O)CC1 (stereo unspecified)
inactive: [1] 10.2% | [2] 6.6% | [3] 12.7% | [6] -5.15% | [5] 1.5%

CC1CC(O)CC(C)(C)C1 (stereo unspecified)
inactive: [1] 5.55% | [2] -10.1% | [3] 1.35% | [6] 2.2% | [5] -4.25%

Cc1ccccc1C1N=C2Oc3ccccc3C=C2C(=O)N1 (stereo unspecified)
inactive: [1] 10.7% | [2] -11.8% | [3] 0.6% | [6] -17.4% | [5] -32.5%

CN(C)/N=C/c1ccccc1O
inactive: [1] 1% | [2] 4% | [3] -16.9% | [6] -21.6% | [5] 2.9%

O=C1NC(=O)C2C(=O)NC(=O)C1C21CCc2ccccc21 (stereo unspecified)
inactive: [1] -8.5% | [2] -16.6% | [3] -23.5% | [6] -41.9% | [5] -7.45%

Cc1ccc(C)n1-c1ccsc1C(=O)NNC(=O)C(Cl)Cl
inactive: [1] 5.9% | [2] 13.9% | [3] 24.8% | [6] 21.7% | [5] 20.7%

Cc1ccc(C(O)C2CC2)cc1 (stereo unspecified)
inactive: [1] -24.2% | [2] -38.6% | [3] -23.1% | [5] -0.65%

O=C(/C(=N/O)c1ccccc1)c1ccccc1
inactive: [1] 7.4% | [2] -21.6% | [3] 1.35% | [6] 4.85% | [5] 12.2%

Cc1nc2c(ccc3ccccc32)s1
inactive: [1] 10.4% | [2] -5.35% | [3] 22.7% | [6] 3.5% | [5] 15.4%

Cc1cc(C(C)(C)C)cc(C)c1Br
inactive: [1] -1.85% | [2] -0.85% | [3] -9.25% | [6] 0.15% | [5] -1.65%

CCCC[P+](c1ccccc1)(c1ccccc1)c1ccccc1
inactive: [1] 45.5% | [2] 40% | [3] 48.4% | [5] 65.2%

CCO/C=C1\SC(=S)N(c2cccc(C)c2)C1=O
inactive: [1] 11.1% | [2] 13.7% | [3] 1.25% | [6] 14.9% | [5] 16.9%

N#C/C(=C\c1cc(O)c(O)c(O)c1)C(N)=O
inactive: [1] 29.8% | [2] -14.8% | [3] 24.6% | [6] 25.7% | [5] 35.5%
